In the supplement of paper PMC10849652:
Of roughly 7,900 targets only a part is listed; those with a hit were picked by preference. About 0.6% of all pairs of compound and target were hits. Values without a mark were called inactive.

Columns and labels:
Test in all cases: log2 fold change, soluble protein after heating vs DMSO (PISA); higher = thermal stabilisation; K562 cells, 10 uM, 30 min; active = over 0.2 and 3.5 SD of the protein, either way, in both replicates (recomputed)
bafetinib = compound: Cc1ccc(NC(=O)c2ccc(CN3CC[C@H](N(C)C)C3)c(C(F)(F)F)c2)cc1Nc1nccc(-c2cncnc2)n1 [bafetinib]
Method in brief: (§1)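 K562 cells at 2×10^6 cells/mL were treated for 30 min with 10 μM compound, and aliquots were heated for 3 min over 48°C-58°C before pooling. Extraction used PBS with 0.5% NP-40 at 4°C, and soluble protein was the supernatant after 21,000xg for 90 min, measured by TMTpro 16plex LC-MS/MS with channel sums equalised. Thermal stability values, relative to control samples and from duplicates, are log2 fold changes.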

[1] = compound: Cc1cccc(CC(=O)N2CCc3c2ccc(-c2cn(C)c4ncnc(N)c24)c3F)n1
Method in brief: as §1

nilotinib = compound: Cc1cn(-c2cc(NC(=O)c3ccc(C)c(Nc4nccc(-c5cccnc5)n4)c3)cc(C(F)(F)F)c2)cn1 [nilotinib]
Method in brief: as §1

[2] = compound: Cc1nc(Nc2n[nH]c3c2CN(C(=O)N[C@H](CN(C)C)c2ccccc2)C3(C)C)c2sccc2n1
Method in brief: as §1

dasatinib = compound: Cc1nc(Nc2ncc(C(=O)Nc3c(C)cccc3Cl)s2)cc(N2CCN(CCO)CC2)n1 [dasatinib]
Method in brief: as §1

[3] = compound: Cc1ncc(-c2ccnc(Nc3ccc(S(C)(=O)=O)cc3)n2)n1C(C)C
Method in brief: as §1

[4] = compound: Cn1cc(-c2ccc3c(c2)CCN3C(=O)Cc2cccc(C(F)(F)F)c2)c2c(N)ncnc21
Method in brief: as §1

[5] = compound: Cn1cc(-c2ccc3nnc(C(F)(F)c4ccc5ncccc5c4)n3n2)cn1
Method in brief: as §1

tipifarnib = compound: Cn1cncc1[C@@](N)(c1ccc(Cl)cc1)c1ccc2c(c1)c(-c1cccc(Cl)c1)cc(=O)n2C [tipifarnib]
Method in brief: as §1

mubritinib = compound: FC(F)(F)c1ccc(/C=C/c2nc(COc3ccc(CCCCn4ccnn4)cc3)co2)cc1 [mubritinib]
Method in brief: as §1

[6] = compound: NC(=O)Nc1cc(-c2cccc(F)c2)sc1C(=O)N[C@H]1CCCNC1
Method in brief: as §1

[7] = compound: NC(=O)c1cnc(N[C@@H]2CCCC[C@@H]2N)nc1Nc1cccc(-n2nccn2)c1
Method in brief: as §1

[8] = compound: NC1(c2ccc(-c3nc4ccn5c(=O)[nH]nc5c4cc3-c3ccccc3)cc2)CCC1
Method in brief: as §1

[9] = compound: NCC(=O)Nc1ccc(-n2nc(C(F)(F)F)cc2-c2ccc3c(ccc4ccccc43)c2)cc1
Method in brief: as §1

entinostat = compound: Nc1ccccc1NC(=O)c1ccc(CNC(=O)OCc2cccnc2)cc1 [entinostat]
Method in brief: as §1

vorinostat = compound: O=C(CCCCCCC(=O)Nc1ccccc1)NO [vorinostat]
Method in brief: as §1

citarinostat = compound: O=C(CCCCCCNC(=O)c1cnc(N(c2ccccc2)c2ccccc2Cl)nc1)NO [citarinostat]
Method in brief: as §1

silmitasertib = compound: O=C(O)c1ccc2c(c1)nc(Nc1cccc(Cl)c1)c1ccncc12 [silmitasertib]
Method in brief: as §1

[10] = compound: O=C1NC(=O)C(c2cnc3ccccn23)=C1c1cn2c3c(cc(F)cc13)CN(C(=O)N1CCCCC1)CC2
Method in brief: as §1

[11] = compound: c1cc(OCCN2CCCCC2)cc(-c2n[nH]c3ccc(-c4nnc[nH]4)cc23)c1
Method in brief: as §1

Sequence of UniProt Q9BX63 (Q9BX63 whole entry, looked up): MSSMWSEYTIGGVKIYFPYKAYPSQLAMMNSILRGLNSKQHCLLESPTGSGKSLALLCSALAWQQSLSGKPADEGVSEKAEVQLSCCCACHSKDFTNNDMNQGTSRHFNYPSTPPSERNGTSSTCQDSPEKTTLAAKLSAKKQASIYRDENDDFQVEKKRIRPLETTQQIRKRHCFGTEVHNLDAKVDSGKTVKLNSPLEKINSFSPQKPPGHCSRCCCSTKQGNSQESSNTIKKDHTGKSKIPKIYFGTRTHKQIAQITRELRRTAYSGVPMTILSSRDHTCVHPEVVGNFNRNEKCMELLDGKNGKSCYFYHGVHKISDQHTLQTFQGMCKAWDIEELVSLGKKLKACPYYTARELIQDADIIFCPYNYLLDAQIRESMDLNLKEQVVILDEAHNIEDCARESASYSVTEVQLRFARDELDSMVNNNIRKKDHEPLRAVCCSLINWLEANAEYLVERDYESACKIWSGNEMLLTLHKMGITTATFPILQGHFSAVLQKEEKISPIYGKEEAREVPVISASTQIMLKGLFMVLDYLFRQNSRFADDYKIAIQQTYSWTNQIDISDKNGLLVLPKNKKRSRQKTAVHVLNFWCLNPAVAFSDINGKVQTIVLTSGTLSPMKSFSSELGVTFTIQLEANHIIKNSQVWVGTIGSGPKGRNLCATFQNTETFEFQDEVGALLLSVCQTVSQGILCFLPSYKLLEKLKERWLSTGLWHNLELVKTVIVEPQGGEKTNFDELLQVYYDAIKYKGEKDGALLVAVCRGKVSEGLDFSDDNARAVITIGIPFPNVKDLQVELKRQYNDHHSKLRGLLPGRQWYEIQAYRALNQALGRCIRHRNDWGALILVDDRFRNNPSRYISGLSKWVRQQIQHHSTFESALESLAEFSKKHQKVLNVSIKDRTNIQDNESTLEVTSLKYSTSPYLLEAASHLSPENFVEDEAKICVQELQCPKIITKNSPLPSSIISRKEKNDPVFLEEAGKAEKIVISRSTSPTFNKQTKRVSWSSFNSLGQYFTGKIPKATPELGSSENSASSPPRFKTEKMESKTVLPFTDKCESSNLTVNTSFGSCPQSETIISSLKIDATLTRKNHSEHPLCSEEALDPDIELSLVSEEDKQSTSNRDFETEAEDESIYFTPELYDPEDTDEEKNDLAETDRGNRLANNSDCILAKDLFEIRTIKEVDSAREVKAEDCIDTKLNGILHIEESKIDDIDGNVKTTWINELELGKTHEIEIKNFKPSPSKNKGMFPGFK
Sequence of UniProt Q9BR61 (Q9BR61 whole entry, looked up): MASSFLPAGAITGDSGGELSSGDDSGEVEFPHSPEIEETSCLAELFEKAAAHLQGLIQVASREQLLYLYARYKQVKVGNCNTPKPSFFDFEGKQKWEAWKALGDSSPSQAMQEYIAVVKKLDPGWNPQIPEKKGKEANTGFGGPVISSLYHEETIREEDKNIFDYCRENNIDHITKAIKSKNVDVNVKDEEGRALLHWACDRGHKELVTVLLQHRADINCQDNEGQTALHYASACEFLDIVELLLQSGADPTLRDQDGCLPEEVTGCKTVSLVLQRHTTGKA
Sequence of UniProt Q5T9A4 (Q5T9A4 whole entry, looked up): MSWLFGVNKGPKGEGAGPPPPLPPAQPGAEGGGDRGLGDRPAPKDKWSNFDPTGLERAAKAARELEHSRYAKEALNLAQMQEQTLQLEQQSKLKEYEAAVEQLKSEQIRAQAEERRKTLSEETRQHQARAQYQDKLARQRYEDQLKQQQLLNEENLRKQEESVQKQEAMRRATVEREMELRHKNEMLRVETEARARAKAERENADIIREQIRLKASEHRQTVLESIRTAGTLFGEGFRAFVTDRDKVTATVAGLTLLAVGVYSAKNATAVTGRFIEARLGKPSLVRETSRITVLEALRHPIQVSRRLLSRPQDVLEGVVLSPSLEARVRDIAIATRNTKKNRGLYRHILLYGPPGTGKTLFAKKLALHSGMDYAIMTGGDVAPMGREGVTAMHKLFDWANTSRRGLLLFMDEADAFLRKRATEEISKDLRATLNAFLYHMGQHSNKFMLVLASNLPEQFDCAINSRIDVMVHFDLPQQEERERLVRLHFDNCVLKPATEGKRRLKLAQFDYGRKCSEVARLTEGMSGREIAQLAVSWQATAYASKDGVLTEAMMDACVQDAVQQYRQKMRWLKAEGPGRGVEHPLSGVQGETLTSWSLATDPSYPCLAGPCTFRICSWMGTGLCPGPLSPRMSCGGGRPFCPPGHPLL
Sequence of UniProt P54886 (P54886 whole entry, looked up): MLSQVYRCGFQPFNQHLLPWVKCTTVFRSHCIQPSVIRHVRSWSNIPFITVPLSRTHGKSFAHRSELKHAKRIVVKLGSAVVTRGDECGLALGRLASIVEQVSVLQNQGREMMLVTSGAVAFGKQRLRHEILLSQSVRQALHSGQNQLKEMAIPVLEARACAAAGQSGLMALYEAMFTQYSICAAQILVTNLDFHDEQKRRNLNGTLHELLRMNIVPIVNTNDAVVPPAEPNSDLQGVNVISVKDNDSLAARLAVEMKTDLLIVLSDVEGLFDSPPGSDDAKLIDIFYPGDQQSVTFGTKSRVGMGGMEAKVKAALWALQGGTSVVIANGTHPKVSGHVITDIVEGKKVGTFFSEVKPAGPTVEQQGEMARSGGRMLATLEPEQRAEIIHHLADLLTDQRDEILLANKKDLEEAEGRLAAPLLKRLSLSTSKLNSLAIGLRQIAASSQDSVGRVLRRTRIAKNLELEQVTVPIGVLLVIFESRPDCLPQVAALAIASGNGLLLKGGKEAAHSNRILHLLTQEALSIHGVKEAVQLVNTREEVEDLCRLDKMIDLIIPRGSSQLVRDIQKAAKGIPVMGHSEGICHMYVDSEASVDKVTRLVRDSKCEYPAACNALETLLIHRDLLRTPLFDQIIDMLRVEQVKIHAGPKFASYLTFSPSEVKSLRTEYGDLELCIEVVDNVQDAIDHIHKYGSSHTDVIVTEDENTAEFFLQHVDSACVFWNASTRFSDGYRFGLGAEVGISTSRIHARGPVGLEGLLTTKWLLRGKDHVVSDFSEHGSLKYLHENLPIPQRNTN
Sequence of UniProt Q96BI3 (Q96BI3 whole entry, looked up): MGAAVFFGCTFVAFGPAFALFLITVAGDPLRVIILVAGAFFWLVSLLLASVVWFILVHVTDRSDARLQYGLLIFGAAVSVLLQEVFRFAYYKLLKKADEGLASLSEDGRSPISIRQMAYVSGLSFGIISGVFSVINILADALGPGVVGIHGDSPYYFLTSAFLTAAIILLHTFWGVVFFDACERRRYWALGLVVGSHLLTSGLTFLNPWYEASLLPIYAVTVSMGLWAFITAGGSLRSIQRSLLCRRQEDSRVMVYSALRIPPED
Sequence of UniProt Q93084 (Q93084 whole entry, looked up): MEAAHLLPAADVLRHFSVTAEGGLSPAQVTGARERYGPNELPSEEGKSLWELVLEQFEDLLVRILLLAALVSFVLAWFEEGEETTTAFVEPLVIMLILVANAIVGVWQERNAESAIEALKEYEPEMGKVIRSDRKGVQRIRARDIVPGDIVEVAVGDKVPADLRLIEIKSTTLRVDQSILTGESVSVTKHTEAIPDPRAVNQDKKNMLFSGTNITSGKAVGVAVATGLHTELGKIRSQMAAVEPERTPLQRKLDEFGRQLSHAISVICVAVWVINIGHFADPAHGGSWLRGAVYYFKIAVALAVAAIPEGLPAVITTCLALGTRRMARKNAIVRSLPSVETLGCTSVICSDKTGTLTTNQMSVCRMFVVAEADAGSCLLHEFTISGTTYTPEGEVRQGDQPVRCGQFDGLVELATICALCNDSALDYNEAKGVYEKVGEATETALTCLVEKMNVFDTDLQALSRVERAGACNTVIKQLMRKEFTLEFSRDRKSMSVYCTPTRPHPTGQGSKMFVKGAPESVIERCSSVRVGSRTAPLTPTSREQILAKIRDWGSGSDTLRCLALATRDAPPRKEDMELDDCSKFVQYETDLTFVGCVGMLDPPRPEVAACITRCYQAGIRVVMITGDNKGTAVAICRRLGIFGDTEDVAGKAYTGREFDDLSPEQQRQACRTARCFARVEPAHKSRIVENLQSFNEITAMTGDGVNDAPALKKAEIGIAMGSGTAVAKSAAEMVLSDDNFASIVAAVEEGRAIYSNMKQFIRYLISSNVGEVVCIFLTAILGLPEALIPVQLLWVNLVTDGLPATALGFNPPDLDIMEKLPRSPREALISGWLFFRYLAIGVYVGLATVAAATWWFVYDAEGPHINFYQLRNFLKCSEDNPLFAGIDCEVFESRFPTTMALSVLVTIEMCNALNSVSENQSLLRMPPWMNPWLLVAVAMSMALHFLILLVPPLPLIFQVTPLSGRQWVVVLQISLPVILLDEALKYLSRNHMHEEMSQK
Sequence of UniProt Q15059 (Q15059 whole entry, looked up): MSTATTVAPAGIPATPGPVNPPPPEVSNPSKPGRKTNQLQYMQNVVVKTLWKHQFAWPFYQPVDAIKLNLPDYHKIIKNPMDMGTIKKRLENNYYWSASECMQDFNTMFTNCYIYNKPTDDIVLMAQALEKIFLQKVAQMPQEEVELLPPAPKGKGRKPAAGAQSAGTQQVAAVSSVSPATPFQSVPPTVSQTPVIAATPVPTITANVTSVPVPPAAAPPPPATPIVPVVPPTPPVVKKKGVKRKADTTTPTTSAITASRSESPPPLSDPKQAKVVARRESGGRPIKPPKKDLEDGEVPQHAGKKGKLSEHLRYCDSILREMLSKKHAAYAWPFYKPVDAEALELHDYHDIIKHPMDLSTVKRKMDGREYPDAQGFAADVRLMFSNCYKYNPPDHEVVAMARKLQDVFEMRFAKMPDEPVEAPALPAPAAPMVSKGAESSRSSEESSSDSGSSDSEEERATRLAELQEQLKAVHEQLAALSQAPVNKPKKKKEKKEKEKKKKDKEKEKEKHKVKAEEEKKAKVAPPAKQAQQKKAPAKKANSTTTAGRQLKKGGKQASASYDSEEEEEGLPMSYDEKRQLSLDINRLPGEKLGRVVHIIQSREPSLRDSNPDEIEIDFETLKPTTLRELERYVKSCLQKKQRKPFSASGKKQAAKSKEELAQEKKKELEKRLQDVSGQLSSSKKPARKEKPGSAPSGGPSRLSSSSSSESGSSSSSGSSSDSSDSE

Row | Target | log2 fold change (bafetinib) | log2 fold change [1] | log2 fold change (nilotinib) | log2 fold change [2] | log2 fold change (dasatinib) | log2 fold change [3] | log2 fold change [4] | log2 fold change [5] | log2 fold change (tipifarnib) | log2 fold change (mubritinib) | log2 fold change [6] | log2 fold change [7] | log2 fold change [8] | log2 fold change [9] | log2 fold change (entinostat) | log2 fold change (vorinostat) | log2 fold change (citarinostat) | log2 fold change (silmitasertib) | log2 fold change [10] | log2 fold change [11]
1 | ACBD6 (UniProt Q9BR61) | -0.058 | 0.063 | 0.017 | -0.085 | -0.23 | 0.057 | -0.053 | 0.056 | -0.072 | -0.085 | -0.089 | -0.077 | -0.006 | 0.001 | -0.048 | 0.086 | 0.084 | 0.134 | 0.022 | 0.271
2 | AP2S1 (UniProt P53680) | 0.023 | -0.01 | -0.019 | -0.009 | -0.011 | -0.082 | -0.057 | 0.004 | -0.04 | -0.001 | -0.386 (active) | 0.102 | -0.009 | -0.039 | -0.066 | 0.108 | -0.077 | 0.011 | -0.314 (active) | -0.217
3 | ATP2A3 isoform 2 (UniProt Q93084) | -0.063 | -0.001 | -0.057 | -0.064 | -0.005 | 0.058 | -0.014 | 0.076 | 0.025 | -0.044 | -0.008 | 0.007 | -0.096 | -0.072 | 0.035 | -0.018 | 0.019 | 0.068 | -0.069 | -0.05
4 | ATAD3B (UniProt Q5T9A4) | -0.014 | 0.018 | -0.072 | -0.039 | -0.099 | 0.027 | -0.103 | -0.186 | 0.03 | -0.37 | 0.017 | -0.029 | -0.089 | -0.088 | 0.013 | 0.108 | -0.016 | 0.005 | 0.248 | -0.104
5 | BCL9L (UniProt Q86UU0) | 0.043 | 0 | -0.046 | -0.064 | 0.018 | 0.053 | -0.013 | -0.031 | 0.014 | 0.026 | 0.037 | -0.009 | 0.03 | 0.021 | -0.002 | 0.012 | 0.017 | -0.038 | -0.045 | 0.241 (active)
6 | ATP1A1 (UniProt P05023) | 0.018 | 0.102 | 0.062 | 0.008 | 0.07 | 0.005 | 0.04 | 0.001 | -0.011 | 0.023 | -0.055 | 0.093 | 0.116 | 0.07 | -0.04 | 0.03 | -0.003 | -0.062 | -0.077 | 0.003
7 | ACAD9 (UniProt Q9H845) | -0.061 | -0.022 | 0 | 0.021 | 0.125 | -0.023 | 0.047 | 0.014 | 0.055 | 0.067 | -0.009 | -0.051 | -0.036 | -0.012 | -0.021 | 0.033 | 0.035 | 0.021 | -0.016 | 0.007
8 | ARHGAP25 isoform 4 (UniProt P42331) | -0.035 | -0.089 | 0.28 | -0.276 | -0.421 | 0.078 | -0.009 | – | – | 0.266 | – | 0.068 | -0.181 | -0.127 | – | -0.099 | 0.105 | 0.213 | 0.021 | -0.049
9 | BRIP1 (UniProt Q9BX63) | -0.135 | -0.011 | -0.069 | 0.036 | -0.09 | -0.071 | 0.02 | -0.197 | -0.101 | – | 0.139 | -0.139 | – | -0.099 | 0.001 | -0.025 | 0.054 | – | -0.07 | 0.077
10 | ALDH18A1 (UniProt P54886) | -0.206 | 0.071 | -0.3 | -0.15 | -0.133 | 0.042 | -0.202 | -0.128 | -0.141 | -0.561 (active) | 0.033 | -0.03 | -0.34 | -0.219 | 0.249 | 0.194 | 0.031 | 0.018 | -0.329 | -0.372
11 | ADPRH (UniProt P54922) | 0.082 | -0.29 | 0.141 | 0.026 | – | -0.161 | – | 0.038 | -0.005 | 0.015 | 0.015 | – | -0.178 | -0.623 (active) | -0.034 | -0.039 | – | 0.086 | -0.104 | –
12 | ARFIP1 isoform 2 (UniProt P53367) | -0.281 | -0.195 | -0.147 | -0.049 | -0.316 | -0.013 | – | – | -0.024 | -0.004 | 0.11 | – | -0.147 | – | 0.012 | 0.331 | – | -0.08 | -0.062 | –
13 | APH1A (UniProt Q96BI3) | 0.132 | -0.06 | -0.037 | -0.04 | -0.039 | 0.028 | 0.036 | – | -0.06 | 0.05 | -0.048 | -0.201 | -0.075 | 0.303 (active) | 0.014 | -0.024 | 0.055 | 0.006 | – | 0.085
14 | ATF1 (UniProt P18846) | -0.12 | 0.018 | 0.035 | -0.09 | – | 0.064 | -0.006 | – | 0.06 | 0.057 | 0.038 | 0.096 | 0.063 | 0.127 | 0.066 | -0.102 | 0.144 | -0.146 | 0.372 (active) | -0.091
15 | ABHD11 (UniProt Q8NFV4) | 0.011 | 0.175 | 0.003 | -0.006 | 0.073 | 0.083 | 0.024 | 0.025 | 0.174 | -0.235 | – | -0.089 | -0.139 | 0.016 | – | -0.042 | 0.058 | -0.021 | -0.159 | -0.009
16 | BRD3 (UniProt Q15059) | -0.152 | -0.002 | -0.088 | -0.031 | -0.319 | -0.138 | -0.05 | 0.086 | -0.126 | 0.047 | 0.008 | -0.026 | 0.017 | 0.119 | -0.123 | -0.663 (active) | -0.567 (active) | 0.061 | – | -0.002
17 | BCCIP isoform 2 (UniProt Q9P287) | 0.014 | 0.021 | -0.046 | -0.029 | -0.071 | 0.017 | -0.064 | -0.007 | -0.015 | -0.023 | 0 | -0.001 | -0.096 | -0.011 | 0.027 | 0.033 | 0.021 | 0.096 | -0.029 | -0.031
